CF NFkB inh = blocks PAF-induced NF-kB reporter in cystic fibrosis cells. inhibition, % at 5 µM. AID 588850. 0.86% of 360,000 active. KKLEB NF-kB-GFP reporter, GFP fluorescence overnight;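 active = at least 50% inhibition at 5 µM, scaled per plate between neutral and stimulator controls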;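 note: PAF is a Pseudomonas aeruginosa culture filtrate used as stimulus; plate controls were PAF-stimulated DMSO wells for no effect and unstimulated DMSO wells for full effect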
KKLEB tox = reduces viability of KKLEB cystic fibrosis airway cells | KKLEB CF airway cells viability, ATPlite luminescence, overnight; stronger effect = lower value; cells stimulated with P. aeruginosa culture filtrate | activity change (cytotoxicity), % at 5 µM | 0.36% of 360,000 active;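 active = corrected activity change at or below -50% at 5 µM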
LGR2 antag = inhibitors of bursicon-induced Drosophila LGR2 receptor cAMP signaling; HEK293 LGR2, CRE-luciferase, bursicon-stimulated, 4 h; inhibition, % at 9.99 µM; 0.35% of 380,000 active; AID 720647;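 active = drop in luminescence signal, shown as inhibition above about 50% in the replicate tests, limit read from the data, passing the limit was not always enough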;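 note: agonist challenge used bursicon conditioned medium at about half maximal strength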
TWEAK-Fn14 inh = inhibitors of TWEAK-Fn14 interaction signaling. TWEAK-stimulated Fn14 reporter cells, luciferase luminescence, 8 h. inhibition, % at 10 µM. 2% of 360,000 active; in the data active = inhibition above about 50%
iPSC survival up = increases survival of single human iPS cells | survival enhancement, % at 20 µM | 0.044% of 360,000 active | AID 602274 | hiPSC single-cell survival, ATPlite luminescence; 100% = ROCK inhibitor wells, 0% = DMSO; in the data active = survival enhancement above about 18%;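 note: cells exposed to compounds for 16 hours before the ATP read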
HIF-2a block = HIF-2a inhibition; 0.72% of 360,000 active; AID 624352; inhibition, % at 18.8 µM; 786-0 RCC cells HIF-2a reporter, luciferase luminescence, overnight;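 active = inhibition of the luminescence signal of 40% or more relative to plate controls, in a single-dose primary screen at 18.75 µM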
* marks the source's active call; other numbers are inactive results; nt = no result shown. Compounds with a hit are over-represented: about 2.3% of the library has one in this group of screens.

SMILES	CF NFkB inh	KKLEB tox	LGR2 antag	TWEAK-Fn14 inh	iPSC survival up	HIF-2a block
O=C(Nc1ccccc1)N[C@@H]1CC[C@@H](CCNC(=O)c2ccccc2F)O[C@@H]1CO	nt	nt	1	nt	nt	nt
C/C(=N\NC(=O)c1ccccc1Cl)c1ccccn1	-26	4	-14	-114	-1	-158
O=C(Nc1nc2ccc(F)cc2s1)c1ccc([N+](=O)[O-])o1	81*	-62*	-22	38	2	-177
O=C(C[n+]1cn(C(F)F)c2ccccc21)c1ccc(Br)cc1	-14	12	-11	86*	0	-1
Cc1cccn2cc(-c3ccc(Cl)cc3)nc12	-35	1	18	53*	-2	-147
Cn1c(-c2ccc(F)c(F)c2)cc2onc(-c3ccccc3)c2c1=O	-36	-3	nt	9	3	-335
CCC(=O)N1[C@@H](CO)[C@@H](c2ccc(-c3ccc(C#N)cc3)cc2)C12CN(C(C)=O)C2	nt	nt	-5	nt	nt	nt
Cc1ccc(C(=O)Nc2sc3c(c2C(=O)O)CCCCC3)o1	-6	8	-9	65*	-2	-125
CC1CN(c2sc(S(C)(=O)=O)nc2S(=O)(=O)c2ccc(Cl)cc2)CC(C)O1 (stereo not drawn)	30	-5	23	57*	0	7
CS(=O)(=O)N1CCN(c2ccc([N+](=O)[O-])c(NCc3ccccc3)c2)CC1	6	-5	nt	75*	4	14
COc1cc(Cl)c(NS(=O)(=O)c2ccc(-c3ccc(=O)[nH]n3)o2)c(OC)c1	13	-13	0	-3	0	4
C[C@@H]1CN([C@H](C)CO)C(=O)c2cc(NC(=O)CCC(F)(F)F)ccc2O[C@@H](C)CCCCO[C@H]1CN(C)C(=O)Nc1ccc(C(F)(F)F)cc1	nt	nt	40	nt	nt	nt
CCS(=O)(=O)NCC[C@@H]1CC[C@@H](NS(=O)(=O)c2cccc(Cl)c2)[C@H](CO)O1	nt	nt	1	nt	nt	nt
COc1ccc2c(c1)CCCN2C(N)=O	0	-5	-1	58*	3	-5
C[C@H](CO)N1C[C@H](C)[C@@H](CN(C)S(=O)(=O)c2cccs2)Oc2ccc(NC(=O)Nc3ccc(C(F)(F)F)cc3)cc2C1=O	14	-17	6	60*	2	17
O=C(/C=C/c1ccncc1)c1ccc2c(c1)OCCO2	10	-16	89*	-5	-2	3
C[C@H](CO)N1C[C@H](C)[C@@H](CN(C)C(=O)C2CCOCC2)Oc2ncc(C#CC3(O)CCCC3)cc2C1=O	nt	nt	-1	nt	nt	nt
Cc1cc2n(n1)SC(Nc1cccc3ccccc13)N2 (stereo not drawn)	-2	10	nt	19	1	-230
CC[C@H](C)[C@@H](CNC)NC[C@@H](Cc1ccc(O)cc1)NCC(C)(C)C	-35	-2	2	-5	-3	3
O=C(Cc1ccccn1)N1CC(=O)N2[C@H](C1)[C@H](c1ccc(C#CC3CCCC3)cc1)[C@@H]2CO	nt	nt	-13	nt	nt	nt
CC(C)(C)c1ccc(NC(=O)COc2ccc(-n3ccnc3)cc2)cc1	-11	5	nt	93*	-4	24
O=C(N[C@H]1CC[C@@H](CCn2cc(-c3ccccn3)nn2)O[C@H]1CO)c1cccnc1	nt	nt	13	nt	nt	nt
Cc1nn(C)c(C)c1CN(C)C(=O)c1nn2c(c1Br)NC(c1cccs1)CC2C(F)(F)F (stereo not drawn)	10	-2	nt	3	-1	26
COc1ccc(NC(=O)c2cnn(-c3ccccc3)c2C)cc1	-2	-10	nt	50*	-1	-136
CN(C)C(=O)C[C@@H]1C[C@@H]2c3cc(NC(=O)Nc4ccc(C(F)(F)F)cc4)ccc3O[C@@H]2[C@H](CO)O1	nt	nt	0	nt	nt	nt
SMILES	CF NFkB inh	KKLEB tox	LGR2 antag	TWEAK-Fn14 inh	iPSC survival up	HIF-2a block
CN(C)S(=O)(=O)c1cccc(NC(=O)COC(=O)c2ccc3ccccc3n2)c1	-26	16	1	-14	0	21
CC(=O)N[C@H]1CC[C@@H](CCNC(=O)C2CCC2)O[C@H]1CO	nt	nt	8	nt	nt	nt
O=C(O)CCn1nnc(-c2cccs2)n1	15	-1	nt	-3	1	15
C[C@H](O)C#Cc1cnc2c(c1)C(=O)N([C@H](C)CO)C[C@@H](C)[C@H](CN(C)C(=O)c1ccncc1)O2	nt	nt	1	nt	nt	nt
Cc1ccc(-n2c(O)c(/C=N/Nc3ccc(S(=O)(=O)N4CCOCC4)cc3[N+](=O)[O-])c3ccccc3c2=O)c(C)c1	43	-50	45	82*	0	4
Cc1cc(Nc2ccc(C)c(C)c2)c2ccccc2n1	-20	-3	14	-25	0	-4
O=S(=O)(NCc1cccs1)c1ccc(Br)cc1	5	21	8	4	0	-18
CO[C@H]1CN(C)C(=O)c2ccc(NC(=O)Nc3cccc(F)c3)cc2OC[C@@H](C)NC[C@H]1C	nt	nt	1	nt	nt	nt
O=C(Nc1ccc(Cl)c(Cl)c1)c1cccc(S(=O)(=O)NCc2cccnc2)c1	11	4	6	90*	0	-19
O=C(Nc1ccc(Br)cc1)c1ccc(F)c(S(=O)(=O)NCc2cccs2)c1	11	-12	20	58*	-2	6
COc1ccccc1CN1C[C@@H]2N[C@H](C1)C2c1ccc(/C=C/c2ccccc2)cc1 (stereo partly drawn)	nt	nt	-1	nt	nt	nt
O=C(CCCN1C(=O)/C(=C\c2cccs2)SC1=S)Nc1cc([N+](=O)[O-])ccc1O	53*	-14	-6	-3	0	7
O=C(Nc1nc2c(F)cc(F)cc2s1)c1ccccn1	-28	-21	60*	42	-1	-144
O=C(Nc1nccs1)c1cccc(N2C(=O)c3cccc4c([N+](=O)[O-])ccc(c34)C2=O)c1	-1	-5	nt	85*	-2	9
C[C@@H]1CN([C@H](C)CO)C(=O)c2cccc(NC(=O)Nc3ccc(C(F)(F)F)cc3)c2O[C@H]1CN(C)Cc1ccc2c(c1)OCO2	nt	nt	42	nt	nt	nt
Cc1ccccc1Oc1nc2c(C)cccn2c(=O)c1/C=C(\C#N)C(=O)Nc1c(C)n(C)n(-c2ccccc2)c1=O	36	-19	4	52*	0	37
CCc1ccc(/C(C)=N/NC(=O)CNC(=O)/C=C/c2ccco2)cc1	-18	-1	nt	66*	1	14
C[C@H]1CCCCO[C@H](CN(C)C(=O)Nc2ccc(C(F)(F)F)cc2)[C@@H](C)CN([C@@H](C)CO)C(=O)c2cc(N(C)C)ccc2O1	nt	nt	22	nt	nt	nt
COc1ccc(-c2nc(CSCC(=O)NCc3ccco3)c(C)o2)cc1	15	-10	nt	69*	1	26
O=C(Nc1cc(Sc2ccccn2)cc([N+](=O)[O-])c1)c1ccc(Cl)cc1	26	-17	nt	65*	-3	-120
O=C(NCC(=O)N1CCN(S(=O)(=O)c2ccccc2C(F)(F)F)CC1)c1sc2ccccc2c1Cl	48	-55*	8	-40	0	5
COc1ccc2nc(NC(=O)CSc3nc(SC)ns3)sc2c1	7	19	-31	53*	-2	-145
COc1ccccc1N/C(N)=N/c1nc(CSc2ccc(C)cc2)cc(=O)[nH]1	-11	-1	nt	44	4	0

Screening results (PubChem BioAssay)
